Source: PubChem BioAssay (National Center for Advancing Translational Sciences (NCATS))
This is one part of a sample in which hits are shown more often than they occur.
Pf Dd2 growth – blocks in vitro growth of P. falciparum Dd2; AID 1347417; P. falciparum Dd2 growth, SYBR Green, 72 h; Potency, µM (titrated, usually from 28.9 µM), actives largely listed as inhibitors; 4.3% of 120,000 active; active = well fitted inhibition curve with a large enough effect; note: nearly all actives have a fitted effect of over 65% in size
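Infected erythrocytes (Dd2, 0.3% parasitemia, 2.5% hematocrit final) are added to compound in RPMI-1640/Albumax II medium, grown 72 h at 37C in low oxygen, then lysed with saponin/Triton-X containing SYBR Green and read by fluorescence.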
Each line names hits and unclear results; the compound was inactive in the other large screens.

O=C(CCc1ccccc1)N1CCC(c2nc(C3CCOCC3)no2)C1 (configuration not stated)	none
O=C(NC[C@H]1O[C@H](Cc2cc(-c3ccc(F)cc3)on2)CC[C@@H]1O)C1CCC1	none
COCc1cc(=O)n(CC(=O)Nc2cccc(C)c2)c(N2CCOCC2)n1	none
Cc1cc(C)cc(NC(=O)Cn2c(=O)n(CC(=O)NCCc3ccccc3)c(=O)c3ccccc32)c1	none
COc1ccccc1-c1ccnc(N[C@H]2CO[C@H]3[C@@H]2OC[C@@H]3NS(=O)(=O)c2ccc(NC(C)=O)cc2)n1	none
CN1CCC(OC2CCN(C(=O)C3CC3)CC2)CC1	none
COc1cccc(CCC2CCCN(C(=O)c3ccc(OC)o3)C2)c1 (configuration not stated)	none
CCCCCN1C(C(=O)c2ccccc2)=C(NC(=O)c2ccc(OC)c(OC)c2)c2ccccc2S1(=O)=O	none
CN(Cc1cc2cc(F)ccc2[nH]1)C(=O)C1CCC(=O)N(C2CCCC2)C1 (configuration not stated)	none
CCCOC1CCCN(C(=O)c2ccc3nc(-c4ccc(F)cc4)cn3c2)C1 (configuration not stated)	none
COc1ccc(NC(=O)c2cc(S(=O)(=O)N3CCCC3)ccc2OC)cc1	none
Cc1noc(C)c1S(=O)(=O)N1CCCC(Cc2noc(-c3ccncc3)n2)C1 (configuration not stated)	none
COC[C@@H]1CN(Cc2ccc(OC)c(C)c2)C[C@H]1C(=O)NC1CC1	none
CN(CCCNC(=O)c1cc2c(=O)n(C)c3ccccc3c2s1)Cc1ccccc1	Pf Dd2 growth 10µM
Cc1ncc2c(c1CNC(=O)C1CCc3ccccc3C1)CCNC2 (configuration not stated)	none
CN1CCOC[C@H]2CCN(C(=O)c3cccs3)C[C@H]21	none
COc1cccc(CN2CCCCCNC(=O)CC2c2ccccc2)c1OC (configuration not stated)	Pf Dd2 growth 11.2µM
C=Cc1ccc(CSc2nc(-c3ccc(OC)cc3)nc3c2Cc2c(CO)cnc(C)c2O3)cc1	Pf Dd2 growth 3.2µM
CC(C)NC(=O)C[C@@H]1O[C@H](CNCc2cccc(Cl)c2)[C@@H](O)[C@H]1O	none
CN(C)Cc1cn2c(=O)n(C)cc(-c3ccc(F)c(Cl)c3)c2n1	Pf Dd2 growth 2.51µM
Cc1noc2c(N3CC[S+](=O)([O-])CC3)cc(-c3cccs3)nc12	none
O=C1NC(C(=O)N2CCc3ccccc3C2)Cn2cccc21 (configuration not stated)	none
CC1=C[C@@H](CNC2CCOCC2)[C@H](C(C)C)C[C@H]1Cc1nc2ccc(Cl)cc2[nH]1	Pf Dd2 growth 7.08µM
Cn1cc(S(=O)(=O)c2ccc(Cl)cc2)c(=O)c2cc(F)c(N3CCCCCC3)cc21	Pf Dd2 growth 14.1µM
CC(C)CCN1C[C@H]2[C@H](C1)[S+](=O)([O-])C(C)(C)C(=O)N2Cc1ccc(O)cc1	none
Cc1ncoc1C(=O)N1CC[C@H]2C(=O)NCCCCCCN(Cc3ccncc3)[C@@H]2C1	none
CS(=O)(=O)N1Cc2ccccc2CC2(CCCN2Cc2cccnc2)C1 (configuration not stated)	none
O=C(NCCSc1c[nH]c2ccccc12)c1ccc(Cl)cc1	none
Cc1cccc(OCC2(CNC(=O)C3CC3)C[C@@H](O)[C@@H](O)C2)n1 (some centres not stated)	none
CCOc1ccccc1NC(=O)N1CCCCCCNC(=O)CC1	none
O=c1ncn(Cc2ccccc2)c2ccc(-c3ccc(O)c(F)c3)nc12	none
CC(C)C(=O)N1Cc2ccccc2CC2(CCCN(CC3CCOCC3)C2)C1 (configuration not stated)	Pf Dd2 growth 7.1µM
CCC(=O)C1=C(c2ccc(OC)c(OC)c2)N(C(=O)CC)n2c(nnc2-c2ccc(C)cc2)S1	none
COc1ccc(CCNc2ncnc3c2c(-c2ccccc2)cn3-c2ccc(Cl)cc2)cc1OC	none
CC(C)c1ccc(OCC(=O)NCC(c2ccc(Cl)cc2)N2CCOCC2)cc1 (configuration not stated)	Pf Dd2 growth 10µM
CCCS(=O)(=O)NCc1cccnc1Oc1ccc(F)c(F)c1	none
Cc1ccc(-c2cn3c(n2)CO[C@@H](CNCc2ccc(Cl)cc2)C3)cc1	none
CCCCc1ccc(Nc2cc(C)nc(-n3nc(C)cc3C)n2)cc1	Pf Dd2 growth 2.8µM
CN(CC(=O)O)C(=O)[C@H]1C[C@@](C)(C(=O)O)N(C)[C@H]1c1ccc(Cl)cc1	none
CN1CCN(c2ncnc3c2cnn3-c2cccc(Cl)c2)CC1	none
COc1cccc(Nc2sc(C(=O)c3ccc(F)cc3)c(N)c2C(=O)NCc2ccc(Cl)cc2)c1	none
Cc1nn(CC(=O)N2CCN(c3ccc(F)cc3)CC2)c(=O)c2nc(C(C)C)sc12	none
O=C(Cc1ccccc1)NCC1CN(Cc2ccc(C(=O)O)cc2)CC12CN(c1ccccc1)C2 (configuration not stated)	none
CCN(CC)S(=O)(=O)c1ccc(C(=O)NCCSc2c(-c3ccc(F)cc3)[nH]c3ccccc23)cc1	Pf Dd2 growth 6.31µM
CCc1ccccc1NC(=O)c1cc(-c2ccc(Cl)s2)nc2ccccc12	none
CC(C)n1cnnc1CC1CCN(C(=O)CN(C)S(=O)(=O)c2cccs2)CC1	none
COc1ccccc1NC(=O)c1cc2c(C)nn(-c3ccccc3)c2s1	none
COc1ccc(CNC(=O)c2cc(-c3ccc(Br)s3)nc3ccccc23)c(OC)c1	none
COc1cccc(C(=O)N2CCC(N3C[C@H](O)C[C@H]3C(=O)NCCN3CCCC3)CC2)c1	none
Cc1ccccc1C(=O)NC(C(=O)N1CCCC1)C1CCN(C(=O)c2ccc3c(c2)OCO3)CC1 (configuration not stated)	none
COc1ccc(CN2CC(Oc3ccccc3C(=O)NC3CC3)C2)cc1OC	none
Cc1ccc(NC(=O)CN2CCSc3ccc(S(=O)(=O)N4CCCC4)cc32)cc1	Pf Dd2 growth 7.9µM
CC(C)CNC(=O)N1CCC(N2C(=O)C(OCC3CC3)C23CCCCC3)CC1 (configuration not stated)	none
COc1ccc(Cl)cc1NC(=O)Cn1c(=O)c(-c2noc(C)n2)c2n(c1=O)CCCC2	none
COc1cc2cc(CN3CCC[C@@H]3CO)c(-c3cccc(Cl)c3)nc2cc1OC	Pf Dd2 growth 13µM
CC1=C[C@@H](CNC(=O)CN(C)C)[C@H](C(C)C)C[C@H]1Cc1nc2ccc(Cl)cc2[nH]1	Pf Dd2 growth 6.31µM
NC(=O)[C@H](CC1CCCCC1)NC(=O)[C@H]1CN(C(=O)C2CCNCC2)CCN1C(=O)NC1CCCCC1	none
COc1cccc(-c2ccccc2NC(=O)C2CCN(Cc3cc(F)ccc3F)CC2)c1	none
CCc1[nH]c2c(CNC(=O)C(C)O)cc(C)cc2c1C (configuration not stated)	none
COc1ccc(C(=O)NCCn2ccn3nc(-c4ccc(C)cc4C)cc3c2=O)cc1F	none
COc1ccc(CN(C)Cc2ccncc2C)c(OCC(O)CN2CCCC2)c1 (configuration not stated)	Pf Dd2 growth 2.8µM
O=C1Nc2ccccc2CC12CCCN(Cc1ccc(C(F)(F)F)cc1)C2 (configuration not stated)	none
COc1ccc(-c2nc3c(c(SCC(=O)Nc4cccc(O)c4)n2)Cc2c(CO)cnc(C)c2O3)cc1	Pf Dd2 growth 5.6µM
COc1ccc(NC(=O)c2ccc3c(c2)OCCN(Cc2ncccn2)C3)cc1F	none
CN1CCN(Cc2nc(C3(O)CCN(C(=O)Nc4ccc(F)cc4)CC3)cs2)CC1	none
CNC(=O)[C@@H]1C[C@@H](O)CN1C1CCN(C(=O)Cc2cccc(C)c2)CC1	none
